Results taken from PubChem BioAssay (NCI).
The panel holds about 83,000 compounds, 20% with a hit somewhere; the sample as a whole holds those more often.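 Negative percent growth values reflect cell death: -40 means 40% of the cells present at the start died, and -100 means all died.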 The source made the active and inactive calls. Rule for the calls: active = growth percent below 10; inactive = the rest.

Test system: HL-60(TB) leukemia
Assay: NCI-60 one-dose screen, 48 h (100 = growth as untreated, 0 = no growth, -100 = all killed)
Settings: 10 µM unless noted

SMILES	growth
COc1cc(/C=C/C(=O)c2cccc(-n3cc(-c4cc(OC)c(OC)c(OC)c4)[nH]c3=O)c2)cc(OC)c1OC	-18.5% (active)
COc1ccc(-c2nc3sccn3c2/C=C/C(=O)c2cc(OC)c(OC)c(OC)c2)cc1OC	6.14% (active)
O=C(NN(C(=O)c1ccccc1)c1cccs1)c1ccccc1	101% (inactive)
CN(C)CCCCC(C(=O)CBr)(c1ccccc1)c1ccccc1	-36.1% (active)
COc1cc2ncn3c(=O)c4c5c(sc4nc3c2cc1OC)CCCCC5	100% (inactive)
Cc1ccc(NC(=O)Cc2ccc(/C=C/C(=O)c3ncc[nH]3)cc2)cc1	27.5% (inactive)
CCCCCCCCCCCCCCCCCCOc1ccc(CC(=O)OCC[N+](C)(C)C)cc1	2.32% (active)
NC1(N)C=CC2=C(C=C1)C1(N)C3=C(C=CC(N)(N)C=C3)N2C2(N)C3=C(C=CC(N)(N)C=C3)N1C1=C2C=CC(N)(N)C=C1	-2.73% (active)
CCN(CC)CCCC(C)Nc1c(-c2ccccc2)cnc2cc(Cl)ccc12 (stereo not given)	56.3% (inactive)
COC1OC(C(O)C(O)CO)C(O)C(O)C1O (stereo not given)	108% (inactive)
CC(=O)OC1Oc2ccccc2-c2oc(=O)c(-c3cc4ccc(N(C)C)cc4oc3=O)cc21 (stereo not given)	-9.4% (active)
O=C(/C=C/c1cccc(Oc2ccccc2)c1)c1ccc(Nc2nc(Nc3ccc(F)cc3)nc(Nc3ccc(Cl)cc3)n2)cc1	-38.2% (active)
CCOc1ncc([N+](=O)[O-])c(OCC)n1	108% (inactive)
CC1CN(C2CCCCC2)C(=O)NC1=O (stereo not given)	75.8% (inactive)
CC1=NN(c2ccccc2)C(=O)C1C(=O)c1ccccc1 (stereo not given)	68.5% (inactive)
COc1cc(NS(=O)(=O)c2ccc(N)cc2)ncn1	105% (inactive)
O=C1C=CC(=Nc2cc(Br)c(O)c(Br)c2)C=C1	29.9% (inactive)
COC(=O)c1cc(-c2ccc(Cl)c(Cl)c2)[nH]c(=O)c1C#N	101% (inactive)
OCCCCc1nccc2c1[nH]c1ccccc12	73.7% (inactive)
O=C(Nc1ccc(-n2cc(-c3ccncc3)c(-c3ccc(Cl)c(O)c3)n2)cc1)Nc1cc(C(F)(F)F)cc(C(F)(F)F)c1	2.94% (active)

SMILES	growth
COC(=O)[C@H](CSC)N(C)C(=O)[C@@H]1CSSC[C@@H](NC(=O)c2nc3ccccc3cc2O)C(=O)NCC(=O)N1C	0.567% (active)
Cc1ccc(OCCCCCCNCCO)c(C)c1	-3.98% (active)
CCCCC(O)Cn1ncc(C(=O)OCC)c1NC(=O)NCc1ccccc1C(F)(F)F (stereo not given)	76.3% (inactive)
O=C1/C(=C/c2cn(-c3ccccc3)nc2-c2ccccc2)SC(=S)N1CCc1ccccc1	102% (inactive)
CC(C)(C)n1cc(-c2ccnc(NCCCNS(=O)(=O)c3cccc(F)c3)c2)c(-c2cccc(O)c2)n1	35.4% (inactive)
COc1ccc(S(=O)(=O)NCCCNc2nccc(-n3ccc4cccnc43)n2)cc1	104% (inactive)
NN=C(c1ccc(Cl)cc1)c1ccc(Cl)cc1	131% (inactive)
COc1cc(NCC(O)CN(CC(C)C)CC(C)C)c2nc(C)ccc2c1 (stereo not given)	81.2% (inactive)
Cc1ccc(C2=NN(c3ccc(S(N)(=O)=O)cc3)C(c3cn(-c4ccccc4)nc3-c3ccccc3)C2)cc1 (stereo not given)	16.5% (inactive)
Oc1ccc(C2OCCO2)c2cccnc12	15.8% (inactive)
Cc1cc2c(-c3nc4ccccn4c3NC3CCCCC3)c(O)c(O)cc2c(O)c1-c1c(C)cc2c(-c3nc4ccccn4c3NC3CCCCC3)c(O)c(O)cc2c1O	29.1% (inactive)
COc1cc2nc3cc([N+](=O)[O-])ccc3c(NCCNCC(C)(C)O)c2cc1OC	-12.8% (active)
CCOC(=O)C1=C(C(F)(F)F)NC(=S)NC1CN1C(=O)c2ccccc2C1=O (stereo not given)	86.7% (inactive)
Nc1cc2c(cc1Cl)-c1ccc(Cl)cc1C2=O	75.7% (inactive)
CCOc1ccccc1/C=N\N=C(N/N=C/c1ccccc1OCC)N/N=C/c1ccccc1OCC	11.9% (inactive)
Cc1ccc(C(=O)Nc2ccc(CN3CCN(C)CC3)c(C(F)(F)F)c2)cc1C#Cc1cnc2cccnn12	-71.9% (active)
Cc1nccc2c3ccc(OCc4cn(-c5ccc(Br)cc5)nn4)cc3n(CC(C)C)c12	-48.1% (active)
COc1ccc(-c2nc3ccc(-c4nc5ccc(N6CCN(c7ccncc7)CC6)cc5[nH]4)cc3[nH]2)cc1OC	35.3% (inactive)
Cc1nc(N)nc2c1CCC(Nc1ccccc1)S2 (stereo not given)	97.1% (inactive)
CN1CCN(C2=C(Cl)C(=O)c3ccccc3C2=O)CC1	24.8% (inactive)
